# Experimental data taken from PubChem BioAssay (NCI).
# The panel holds about 83,000 compounds, 20% with a hit somewhere; the sample as a whole holds those more often.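 Testing used 96-well plates and a 48-hour single-concentration exposure. Example: -40 means 40% of the starting cells died.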 Active and inactive are the calls of the source.
# System: SNB-75 CNS
# Assay: NCI-60 one-dose screen, 48 h (100 = growth as untreated, 0 = no growth, -100 = all killed)
# Settings: 10 µM unless noted
# Method: Growth inhibition of the SNB-75 human tumor cell line is measured as a screen for anti-cancer activity. Cells are grown in 96 well plates and exposed to the test compound for 48 hours. Compounds are tested at a single concentration, which is 10^-5 M for most compounds. The reported endpoint is percent growth (GI% or GIPRCNT), where numbers from 0 - 100% represent growth inhibition, and numbers from -100% - 0 represent cell death. For example, a value of 40 represents 60% growth inhibition. A value of 0 means no net growth occurred over the course of the experiment. A value of -40 indicates 40% of cells at the beginning of the experiment died by the end of the experiment. A value of -100 means all cells are dead at the end of the experiment.
# NCI-60 Human Tumor Cell Lines Screen was performed using the standard one-dose NCI protocol, which is described in more detail at https://dtp.cancer.gov/discovery_development/nci-60/default.htm.
# Compounds with GIPRCNT values below 10 were considered active. Activity score was based on GIPRCNT using the following formula: […]
# Score is 0 for GIPRCNT values of 100 or above, 50 for GIPRCNT values of 0, and 100 for GIPRCNT values of -100.
row,Structure (SMILES),growth
1,COc1ccc2c(c1)C(=O)c1c-2c(OCCCN(C)C)nc2cc(Br)ccc12,79.2% (inactive)
2,Cn1c(N)c(N=O)c(=O)[nH]c1=O,97% (inactive)
3,COc1ccc(/C=N/NC(=O)c2ccc(S(C)(=O)=O)cc2)cc1OC,85.9% (inactive)
4,COc1ccc(Nc2nccc(N3CCN(c4c5ccc(Cl)cc5nc5ccc(OC)cc45)CC3)n2)cc1,67.5% (inactive)
5,CCC1=C(c2ccc(OC)cc2)C(C)(C)Oc2c1ccc(O)c2CN1CCCC1,41.3% (inactive)
6,Cc1ccc2c(c1)O/C(=C\c1ccc([N+](=O)[O-])o1)C2=O,84.3% (inactive)
7,CC(C)(C)c1ccc(S(=O)(=O)O)s1,92.4% (inactive)
8,c1ccc(Nc2nnc(-c3cc(-c4cccnc4)n(-c4ccccc4)n3)s2)cc1,102% (inactive)
9,Cc1cc(C(C)(C)c2cc(C)c(O)c(CN(C)C)c2)cc(CN(C)C)c1O,90.1% (inactive)
10,CCOc1nc(-c2ccccc2)cc2c(O)c(-c3nnco3)[nH]c(=O)c12,55.2% (inactive)
11,O=[N+]([O-])c1ccc(N/N=C/c2c(O)ccc3ccccc23)nc1,69.3% (inactive)
12,COc1ccc(C(=O)COc2cccc(/C=C3\Oc4ccc5ccccc5c4C3=O)c2)cc1,44.8% (inactive)
13,O=c1ccn(C2CCCO2)c(=O)[nH]1 (stereo not given),91.9% (inactive)
14,CC[C@H](C)C(=O)O[C@H]1C[C@@H](C)C=C2C=C[C@H](C)[C@H](CC[C@@H]3C[C@@H](O)CC(=O)O3)[C@H]21,58.3% (inactive)
15,COC(=O)CCC1=C(C)C(C)=N/C1=C\c1[nH]c(-c2ccc[nH]2)cc1OC,-34.9% (active)
16,CSc1nc2c(c(=O)n1C)C(c1ccccc1)C1=C(N2)/C(=C/c2ccccc2)CCC1 (stereo not given),57.9% (inactive)
17,COc1ccc2nccc(/C=C/c3ccnc4ccc(OC)cc34)c2c1,102% (inactive)
18,O=[N+]([O-])c1ccc(Oc2cccc(C(F)(F)F)c2)c([N+](=O)[O-])c1,92.2% (inactive)
19,CCOC(=O)c1cc(-c2cccnc2)nc2c(Cl)cc(Cl)cc12,104% (inactive)
20,c1coc([C@@H]2C[C@@H]3Cc4ccc5ccccc5c4N2O3)c1,89.2% (inactive)

row,Structure (SMILES),growth
1,COc1ccc(C(=O)C(C)Br)cc1OC (stereo not given),85.8% (inactive)
2,Oc1ccc(-c2nn(-c3ccccc3)cc2-c2nc3ccccc3s2)cc1,101% (inactive)
3,ClC1C2CC(c3ccccc32)C1Cl (stereo not given),102% (inactive)
4,N=c1ccn2c(n1)O[C@@H]1[C@@H](O)[C@H](CO)O[C@@H]12,82.8% (inactive)
5,O=C(Nc1ccc(Nc2ccncc2)cc1)c1ccc(Nc2ccnc3ccc([N+](=O)[O-])cc23)cc1[N+](=O)[O-],85.8% (inactive)
6,OC(Cc1cccnc1)c1ccccc1 (stereo not given),99.7% (inactive)
7,CC(C)[C@H]1CC[C@H]2[C@@H](CC[C@H]3[C@](C)(CN)CCC[C@]23C)C1,69% (inactive)
8,O=C(/C(=N/O)S(=O)(=O)c1ccccc1)c1cccs1,92.6% (inactive)
9,Cc1cccc(Cl)c1NC(=O)c1ccc2nc(NC(=O)NC3CC(C)(C)NC(C)(C)C3)sc2c1,-18.9% (active)
10,COc1ccc2c(c1)C(=O)/C(=C/c1cccc(OCC(=O)c3ccccc3)c1)CC2,112% (inactive)
11,Cc1nc(N)[nH]c(=O)c1C,99.4% (inactive)
12,COc1cc(/C=C/C(=O)c2ccc(F)cc2)ccc1OCCCCCOc1cc2c(cc1OC)C(=O)N1CCCC1C=N2 (stereo not given),-57.5% (active)
13,Cn1cnc([N+](=O)[O-])c1S(=O)(=O)Oc1ccc(Cl)cc1,103% (inactive)
14,Cc1cc(O)c2c(c1)C[C@H]1[C@@H]3CC[C@H]4CC(=O)CC[C@]4(C)[C@H]3CC(=O)[C@]21C,98.4% (inactive)
15,OCCOc1c(Cl)cc(Cl)cc1Cl,62.2% (inactive)
16,O=C1CCCN1C1CCN(Cc2cc3ccccc3[nH]c2=O)c2ccccc21 (stereo not given),79.3% (inactive)
17,Cc1nn(-c2ccccc2)c2nc(Cl)c(/C=C/C(=O)c3ccccc3)c(-c3ccccc3)c12,89.4% (inactive)
18,O=C(CSCC(=O)N/N=C/c1ccccc1O)N/N=C\c1ccccc1O,36.8% (inactive)
19,O=C1Nc2ccc(F)cc2/C1=C/c1nc(-c2ccc(F)cc2)n2ccccc12,93.6% (inactive)
20,O=[N+]([O-])c1ccc2c(c1)S(=O)c1cc([N+](=O)[O-])ccc1N2,87.2% (inactive)
